Reference: ChEMBL document CHEMBL3433997, “St. Jude Leishmania screening dataset” (2016)

Biological target: Hexose transporter 1 (Plasmodium falciparum) (UniProt O97467)
Test: ST_JUDE_LEISH: Cytotoxicity at 2uM final concentration against transgenic Leishmania Mexicana promastigotes LmPfHT that are glucose transport deficient and complemented with the Plasmodium falciparum hexose transporter. Activity is measured by DNA content using SYBR green in vitro
Assay type: functional

| SMILES | inhibition [%] |
| --- | --- |
| CC(CN(C)C)C(=O)Nc1ccc(-c2ccc(-c3nc4ccccc4[nH]3)cc2)cc1 (stereo not drawn) | 3.01 |
| COc1ccc(-c2cc(C(=O)N3CCc4ccccc43)c3ccccc3n2)cc1OC | 1.24 |
| Cc1cc(OCCCN2CCCCC2)ccc1NC(=O)COc1ccc(Cl)cc1C(=O)c1cc(C#N)cc(C(F)(F)F)c1 | 3.53 |
| NC1(C(=O)O)Cc2ccc(Cl)cc2C1 (stereo not drawn) | 2.95 |
| N#Cc1cccc(C(=O)NC2CCN(c3ccnc(Nc4ccc(F)cc4)n3)C2)c1 (stereo not drawn) | 2.47 |
| CCCCCCCN1CCC(CC(=O)Nc2ccnc3ccc(OC)cc23)CC1 | 9.11 |
| COCCN1CCN(Cc2ccc(-c3cccc(-c4nc5ccccc5[nH]4)c3)cc2)CC1 | -1.3 |
| CCc1cc2c(Sc3nc4ccccc4[nH]3)ncnc2s1 | 0.97 |
| COc1cc2c(=O)c(Cc3ccc(Cl)cc3)c(C)[nH]c2cc1F | 3.31 |
| COc1ccccc1C(=O)Nc1cccc(N2CCC(NCc3ccc(-n4cccn4)cc3)CC2)c1 | 10.7 |
| CN1CCN(CC(=O)Nc2cccc(-c3ccc(-c4nc5cc(C(F)(F)F)ccc5[nH]4)cc3)c2)CC1 | 0.81 |
| COc1cccc(OC)c1CN1CCC(N(C)CCCCCCCCN2CCC(OC(=O)Nc3ccccc3-c3ccccc3)CC2)CC1 | 108 |
| COc1ccc2ccccc2c1CCCCN1CCN(CC(c2ccc(F)cc2)N2CCN(C(C)C)CC2)CC1 (stereo not drawn) | 9.64 |
| Oc1cccc(Nc2ccnc3cc(-c4ccncc4)ccc23)c1 | 9.58 |
| CN(C)CC1CCCN1Cc1ccccc1-c1cnn(C)c(=O)c1Oc1ccccc1F (stereo not drawn) | 1.75 |
| COC(=O)Cn1c2ccccc2c2c(N)c(C(=O)OC)c(C)nc21 | 0.97 |
| O=C(NCc1cccc(Cl)c1)c1ccc(CNC2CCN(Cc3ccccc3)CC2)cc1 | -0.25 |
| CS(=O)(=O)NCCCNCc1cccc(-c2cccc(-c3nc4cc(F)ccc4[nH]3)c2)c1 | 1.37 |
| COc1ccc2nc(NC(N)=NC(=O)Nc3ccccc3)nc(C)c2c1 | 2.15 |
| O=C(NCCc1ccccc1)N(Cc1ccccc1-c1ccc(CNCCc2ccccc2)cc1)C1CCN(Cc2ccccc2)CC1 | 8.75 |

| SMILES | inhibition [%] |
| --- | --- |
| COc1ccc2nccc([C@@H](O)CN3CCC(NCc4cc5ccccc5o4)CC3)c2c1 | 15.3 |
| Cc1cc(N2CCNCC2)c2cc(NC(=O)Nc3ccc(Cl)c(Cl)c3)ccc2n1 | 3.7 |
| O=C(Nc1ccc(CCNCc2ccccc2)cc1)Nc1ccc(OC(F)(F)F)cc1 | -0.14 |
| O=C(Nc1ccc(-c2cccc(-c3nc4cc(C(F)(F)F)ccc4[nH]3)c2)cc1)Nc1ccc(Cl)c(Cl)c1 | 7.67 |
| CS(=O)(=O)CCNC(=O)c1ccc(-c2cc3c(Nc4ccc5c(cnn5Cc5ccccc5)c4)ncnc3cn2)o1 | 3.93 |
| O=c1cc(NCCCNCc2cc(C(F)(F)F)ccc2F)[nH]c2ccccc12 | 0.86 |
| CCOC(=O)c1nc(-c2cc(Cl)nc(Cl)c2)[nH]c1NC(=S)NCCCN1CCOCC1 | 1.96 |
| CC(=O)N1N=C(c2[nH]c3ccc(Br)cc3c2C)OC1c1ccccc1 (stereo not drawn) | 4.06 |
| CC(C)C[C@H](NC(=O)c1cc2ccccc2s1)C(=O)N[C@H]1CCN(Cc2ccc(OC[C@@H]3CCCN3C)c3ccccc23)C1 | 5.05 |
| CC(=O)Nc1cccc(Nc2nccc(-c3c(-c4cccc(NC(=O)c5c(F)cccc5F)c4)nn4ncccc34)n2)c1 | 11 |
| O=C(Nc1ccccc1)c1c[nH]cn1 | 2.14 |
| COc1cc(NC(=O)C(c2ccc(Cl)cc2)C(C)C)cc(OC)c1OC (stereo not drawn) | 1.79 |
| O=C(Nc1cccc(-c2ccc(-c3nc4cc(C(F)(F)F)ccc4[nH]3)cc2)c1)Nc1ccc(Cl)c(Cl)c1 | 2.8 |
| COCCOc1cccc(CN2CCC(c3cc4nc(C)cc(C(F)(F)F)n4n3)C2)c1 (stereo not drawn) | 4.65 |
| CC(Oc1ccc(Cl)cc1)C(=O)NCCC1CCN(CCCCCNC(=O)/C=C/c2ccc(Cl)c(Cl)c2)CC1 (stereo not drawn) | 1.37 |
| Fc1cccc(COc2ccc(Nc3ncnc4sc(C#CCNC5CCCC5)cc34)cc2Cl)c1 | 2.09 |
| O=C(CCC1CCCCC1=O)c1ccccc1 (stereo not drawn) | 2.15 |
| COc1ccc(CNC2Cc3ccccc3C2)cc1-c1ccc(S(=O)(=O)NCCc2ccccn2)s1 | 0.03 |
| CN(C(=O)C(C)(C)Oc1ccc(Cl)cc1)C1CCN(CCCCCNC(=O)/C=C/c2ccc(Cl)c(Cl)c2)CC1 | 2.76 |

Biological target: Glucose transporter (Leishmania mexicana) (UniProt O61059)
Test: ST_JUDE_LEISH: Cytotoxicity at 2uM final concentration against transgenic Leishmania Mexicana promastigotes LmGT2 that are glucose transport deficient and complemented with the L. Mexicana glucose transporter 2. Activity is measured by DNA content using SYBR green in vitro
Assay type: functional

| SMILES | inhibition [%] |
| --- | --- |
| CC(CN(C)C)C(=O)Nc1ccc(-c2ccc(-c3nc4ccccc4[nH]3)cc2)cc1 (stereo not drawn) | 5.36 |
| COc1ccc(-c2cc(C(=O)N3CCc4ccccc43)c3ccccc3n2)cc1OC | -0.93 |
| Cc1cc(OCCCN2CCCCC2)ccc1NC(=O)COc1ccc(Cl)cc1C(=O)c1cc(C#N)cc(C(F)(F)F)c1 | 0.43 |
| NC1(C(=O)O)Cc2ccc(Cl)cc2C1 (stereo not drawn) | 3.62 |
| N#Cc1cccc(C(=O)NC2CCN(c3ccnc(Nc4ccc(F)cc4)n3)C2)c1 (stereo not drawn) | 0.63 |
| CCCCCCCN1CCC(CC(=O)Nc2ccnc3ccc(OC)cc23)CC1 | 6.34 |
| COCCN1CCN(Cc2ccc(-c3cccc(-c4nc5ccccc5[nH]4)c3)cc2)CC1 | -2.88 |
| CCc1cc2c(Sc3nc4ccccc4[nH]3)ncnc2s1 | -0.12 |
| COc1cc2c(=O)c(Cc3ccc(Cl)cc3)c(C)[nH]c2cc1F | 0.73 |
| COc1ccccc1C(=O)Nc1cccc(N2CCC(NCc3ccc(-n4cccn4)cc3)CC2)c1 | 5.84 |
| CN1CCN(CC(=O)Nc2cccc(-c3ccc(-c4nc5cc(C(F)(F)F)ccc5[nH]4)cc3)c2)CC1 | 1.35 |
| COc1cccc(OC)c1CN1CCC(N(C)CCCCCCCCN2CCC(OC(=O)Nc3ccccc3-c3ccccc3)CC2)CC1 | 74.3 |
| COc1ccc2ccccc2c1CCCCN1CCN(CC(c2ccc(F)cc2)N2CCN(C(C)C)CC2)CC1 (stereo not drawn) | 12.3 |
| Oc1cccc(Nc2ccnc3cc(-c4ccncc4)ccc23)c1 | 8.68 |
| CN(C)CC1CCCN1Cc1ccccc1-c1cnn(C)c(=O)c1Oc1ccccc1F (stereo not drawn) | 0.1 |
| COC(=O)Cn1c2ccccc2c2c(N)c(C(=O)OC)c(C)nc21 | -0.45 |
| O=C(NCc1cccc(Cl)c1)c1ccc(CNC2CCN(Cc3ccccc3)CC2)cc1 | 2.18 |
| CS(=O)(=O)NCCCNCc1cccc(-c2cccc(-c3nc4cc(F)ccc4[nH]3)c2)c1 | -0.27 |
| COc1ccc2nc(NC(N)=NC(=O)Nc3ccccc3)nc(C)c2c1 | 0.15 |
| O=C(NCCc1ccccc1)N(Cc1ccccc1-c1ccc(CNCCc2ccccc2)cc1)C1CCN(Cc2ccccc2)CC1 | 3.55 |

| SMILES | inhibition [%] |
| --- | --- |
| COc1ccc2nccc([C@@H](O)CN3CCC(NCc4cc5ccccc5o4)CC3)c2c1 | 5.59 |
| Cc1cc(N2CCNCC2)c2cc(NC(=O)Nc3ccc(Cl)c(Cl)c3)ccc2n1 | 3.64 |
| O=C(Nc1ccc(CCNCc2ccccc2)cc1)Nc1ccc(OC(F)(F)F)cc1 | 0.49 |
| O=C(Nc1ccc(-c2cccc(-c3nc4cc(C(F)(F)F)ccc4[nH]3)c2)cc1)Nc1ccc(Cl)c(Cl)c1 | 13 |
| CS(=O)(=O)CCNC(=O)c1ccc(-c2cc3c(Nc4ccc5c(cnn5Cc5ccccc5)c4)ncnc3cn2)o1 | 4.93 |
| O=c1cc(NCCCNCc2cc(C(F)(F)F)ccc2F)[nH]c2ccccc12 | 3.1 |
| CCOC(=O)c1nc(-c2cc(Cl)nc(Cl)c2)[nH]c1NC(=S)NCCCN1CCOCC1 | 0.84 |
| CC(=O)N1N=C(c2[nH]c3ccc(Br)cc3c2C)OC1c1ccccc1 (stereo not drawn) | 3.6 |
| CC(C)C[C@H](NC(=O)c1cc2ccccc2s1)C(=O)N[C@H]1CCN(Cc2ccc(OC[C@@H]3CCCN3C)c3ccccc23)C1 | 2.71 |
| CC(=O)Nc1cccc(Nc2nccc(-c3c(-c4cccc(NC(=O)c5c(F)cccc5F)c4)nn4ncccc34)n2)c1 | 1.53 |
| O=C(Nc1ccccc1)c1c[nH]cn1 | -0.23 |
| COc1cc(NC(=O)C(c2ccc(Cl)cc2)C(C)C)cc(OC)c1OC (stereo not drawn) | 5.89 |
| O=C(Nc1cccc(-c2ccc(-c3nc4cc(C(F)(F)F)ccc4[nH]3)cc2)c1)Nc1ccc(Cl)c(Cl)c1 | 1.65 |
| COCCOc1cccc(CN2CCC(c3cc4nc(C)cc(C(F)(F)F)n4n3)C2)c1 (stereo not drawn) | 0.83 |
| CC(Oc1ccc(Cl)cc1)C(=O)NCCC1CCN(CCCCCNC(=O)/C=C/c2ccc(Cl)c(Cl)c2)CC1 (stereo not drawn) | 0.04 |
| Fc1cccc(COc2ccc(Nc3ncnc4sc(C#CCNC5CCCC5)cc34)cc2Cl)c1 | 2.47 |
| O=C(CCC1CCCCC1=O)c1ccccc1 (stereo not drawn) | 1.52 |
| COc1ccc(CNC2Cc3ccccc3C2)cc1-c1ccc(S(=O)(=O)NCCc2ccccn2)s1 | 2.04 |
| CN(C(=O)C(C)(C)Oc1ccc(Cl)cc1)C1CCN(CCCCCNC(=O)/C=C/c2ccc(Cl)c(Cl)c2)CC1 | 0.52 |
